Max response data for 25 molecules are collected here from PubChem BioAssay (NCATS).

“And” between values parts separate entries of the source, which are not always exact repeats. Equal entries are not always repeated. Inconclusive results are not listed.

The nature of this assay: qHTS assay for small molecule agonists of retinoid X receptor alpha signaling (AID 588544). The conditions noted are these: HEK293T RXRa-UAS-bla, beta-lactamase reporter, 18 h; 530 nm emission.
Consider `O=S(=O)(c1ccc(O)cc1)c1ccc(O)cc1`, for which the max response is -2.49%. As to `Cc1ccccc1C(=O)Nc1cccc(OC(C)C)c1`, the max response was -12.9%. Under `CN(C)P(=O)(N(C)C)N(C)C` stands -16.8%; under `O=c1[nH]c2ccccc2c(=O)o1`, -6.9%. Under `COc1ccc(C(O)(c2cncnc2)C2CC2)cc1` (stereo not given) stands -7.16%; under `CN(C)c1nc(=O)n(C2CCCCC2)c(=O)n1C`, -8.9%. Under `COC(=O)c1ccccc1CS(=O)(=O)NC(=O)Nc1nc(OC)cc(OC)n1` stands -9.59%; under `CCC[CH2][Sn]([CH2]CCC)([O]C(C)=O)[O]C(C)=O`, 5.61%; under `CCOP(=O)(NC(C)C)Oc1ccc(S(C)=O)c(C)c1` (stereo not given), 0.27%.

On to `CCOP(=O)(O)C(N)=O`, for which the max response is -12.7%.

Take `COC(=O)c1ccccc1S(=O)(=O)NC(=O)N(C)c1nc(C)nc(OC)n1`: the max response is -6.9%. Under `Clc1ccc(C(Cl)(Cl)Cl)cc1` stands -6.16%.

On to `CCOC1Oc2ccc(OS(C)(=O)=O)cc2C1(C)C` (stereo not given), for which the max response amounted to 7.47%.

For `Clc1ccc([C@]2(Cn3cncn3)C[C@H](Br)CO2)c(Cl)c1`, the max response is -0.873% and 8.46%. As to `CCCCC(CC)COC(=O)Cl` (stereo not given), the max response was -16.3%.

Turning to `CCOP(=S)(OCC)SCC(=O)NC(C)C`, the max response was -3.21%. Consider `C/C(=N\NC(=O)Nc1cc(F)cc(F)c1)c1ncccc1C(=O)O`, for which the max response is 4% and -10.7%. Under `C=CC(=O)OCCCCCC(C)C` stands -13.5%; under `CCC(C)n1c(=O)[nH]c(C)c(Br)c1=O` (stereo not given), 0.805%; under `CCN(CC)C(=O)C(C)Oc1cccc2ccccc12` (stereo not given), 5.95%. Under `CCCCC(CC)C(=O)Cl` (stereo not given) stands -20.2%; under `CC(Oc1cc(Cl)c(Cl)cc1Cl)C(=O)O` (stereo not given), -8.77%.

On to `Cc1c(F)c(F)c(COC(=O)C2C(/C=C(\Cl)C(F)(F)F)C2(C)C)c(F)c1F` (stereo not given), for which the max response was -0.493%. Under `Nc1ccc([N+](=O)[O-])cc1Cl` stands -7.96%; under `CNC(=O)Oc1ccc(N(C)C)c(C)c1`, -30.4%.
